Inconclusive results are not listed. Where a call stands in place of a potency, no number is given. The source made the active and inactive calls. Calls come from the whole dose curve; as a rule, active = well fitted inhibition curve with a large enough effect; inconclusive = small, poorly fitted or top-dose-only effect; inactive = flat fitted curve, though single readings scatter.
Potency is the fitted concentration of half-maximal effect.

This test addresses Luciferin 4-monooxygenase (Photuris pensylvanica) (UniProt Q27757). Put plainly: Secondary Assay for Luciferase (Kinase-Glo TM) Inhibition Counterscreen. Particulars: Kinase-Glo luciferase enzyme, luminescence; series mostly up to 58.1 µM. The method, then: NIH Chemical Genomics Center [NCGC] Malcolm Walkinshaw, Hugh Morgan, Linda Gilmore University of Edinburgh, UK MLPCN Grant: 1 R03 MH085697-01 NCGC Assay Overview: Luciferase (Kinase-Glo, Promega Corporation) was assayed for its ability to generate light using ATP and luciferin as substrates. The ATP concentration in the assay (10 uM) was within the linear range of enzyme activity for the assay conditions used. This assay was used as an counter screen for human pyruvate kinase M2 isoform.
NCGC Assay Protocol Summary: Four uL of substrate mix (final concentration, 50 mM imidazole pH 7.2, 50 mM KCl, 7 mM MgCl2, 10 uM ATP, 0.01% Tween 20, 0.05% BSA) was dispensed into white 1536 well plates. Twenty-three nL of compound was delivered by a pin tool and 2 uL of luciferase detection mix (Kinase-Glo, Promega)) was added. Following 8-minute incubation at ambient temperature, luminescence was measured by a ViewLux (Perkin Elmer) at 5 seconds exposure/plate. Data were normalized to the controls for basal activity (DMSO only) and 100% inhibition (40 uM SIB 1757) and curve fitting was performed using Hill equation.
In general terms: Kinase-Glo reads ATP consumption through a luciferase reaction.
`O=C1c2ccccc2C(=O)N1c1cccc(O)c1`: the Potency entry was “inactive”.

In the case of `Cc1ccccc1N=CC1=C(O)c2ccccc2C1=O`, the Potency is 11.6 µM (active).

As for `O=C1NS(=O)(=O)c2ccccc21`, the Potency result was “inactive”.

For the compound `Cc1ccc(NS(=O)(=O)c2cccc(F)c2)cc1C`, the Potency entry is “inactive”.

As for `CC(=O)N(C1=C(Cl)C(=O)c2ccccc2C1=O)C1CCCCC1`, the Potency result is “inactive”.

As to `COc1ccc(-c2cc3nc(C)n(N)c(=O)c3s2)cc1`, the Potency was 2.31 µM (active).

For the compound `O=C1CCc2cc(S(=O)(=O)Nc3cccc(-c4ccccc4)c3)ccc2N1`, the Potency result was “inactive”.

As for `O=C1CCc2cc(S(=O)(=O)Nc3ccc4ccccc4c3)ccc2N1`, the Potency result was “inactive”.

As for `O=c1c2ccccc2cnn1-c1nc2ccccc2[nH]1`, the Potency was 2.59 µM (active).

For the compound `O=C1CCc2cc(S(=O)(=O)Nc3cccc(F)c3)ccc2N1`, the Potency result is “inactive”.

For `COc1cc(Cl)c(C)cc1NC(=O)COC(=O)c1cc[n+]([O-])cc1`, the Potency entry was “inactive”.

On to `Cn1c2cc(S(C)=O)sc2c2cnn(Cc3cccc(O)c3)c(=O)c21` (stereo not given), for which the Potency entry was “inactive”.

In the case of `COc1cccc(N2C(=O)c3ccccc3C2=O)n1`, the Potency entry was “inactive”.

On to `O=C(NC(=O)c1ccccc1)Nc1ccccn1`, for which the Potency is 5.8 µM (active).

Consider `COc1ccc2[nH]c3c4c(ccc3c2c1)C(=O)C=CC4=O`, for which the Potency entry was “inactive”.

Take `O=C1c2ccccc2C(=O)N1c1ccc2ncccc2c1`: the Potency entry was “inactive”.

For `COc1cccc(Cn2ncc3c4sc(S(C)=O)cc4n(C)c3c2=O)c1` (stereo not given), the Potency entry was “inactive”.

For `CSc1cc2c(s1)c1cnn(Cc3cccc(O)c3)c(=O)c1n2C`, the Potency result is “inactive”.

With `CN(C)c1ccc(N=Nc2nc3ccccc3n2C)cc1`, the Potency is 9.19 µM (active).

As for `O=S1(=O)N=C(Oc2cccc(Cl)c2)c2ccccc21`, the Potency result was “inactive”.

With `O=S1(=O)N=C(Oc2ccc(Cl)cc2)c2ccccc21`, the Potency entry was “inactive”.

Turning to `Brc1ccc(N=Nc2ccc3ccccc3n2)cc1`, the Potency was 7.3 µM (active).

On to `Cc1ccc(NS(=O)(=O)c2cc3c(cc2F)NC(=O)CC3)cc1C`, for which the Potency entry is “inactive”.

For the compound `N/C(=N\OC(=O)c1ccccc1)c1ccccn1`, the Potency was 4.61 µM (active).

Turning to `Cc1ccc(NS(=O)(=O)c2cc3c(cc2Cl)NC(=O)CO3)cc1C`, the Potency result was “inactive”.

Take `COC(=O)CSC1=NS(=O)(=O)c2ccccc21`: the Potency entry was “inactive”.

Regarding `Cc1nc(N/N=C/c2ccccn2)sc1C`, the Potency was 5.8 µM (active).

Take `Cc1ccc(NS(=O)(=O)c2ccc3c(c2)n(C)c(=O)n3C)cc1C`: the Potency result was “inactive”.

In the case of `COc1cc(/C=N/N2C(C)CCCC2C)cc(OC)c1O` (stereo not given), the Potency entry was “inactive”.

Regarding `O=C1CCc2cc(S(=O)(=O)Nc3ccc(Cl)cc3)ccc2N1`, the Potency result was “inactive”.

With `O=C1CCc2cc(S(=O)(=O)Nc3ccc4c(c3)OCCO4)ccc2N1`, the Potency entry was “inactive”.

As to `Cc1ccc(NS(=O)(=O)c2cc3c(cc2/C=C/c2ccccc2)NC(=O)CO3)cc1C`, the Potency entry is “inactive”.

Regarding `Cc1ccc2c(c1)c1ccc3c(c1n2C)C(=O)C=CC3=O`, the Potency result is “inactive”.

With `Cc1ccc(NS(=O)(=O)c2ccc3c(c2)NC(=O)CO3)cc1C`, the Potency entry is “inactive”.

Turning to `CC(C)CN=Cc1c(O)c([N+](=O)[O-])cc2oc3c(c12)CCCC3`, the Potency result is “inactive”.

For the compound `O=C1c2ccccc2C(=O)N1c1cccc2cnccc12`, the Potency result was “inactive”.

For `O=CN/C=C/c1cc(O)ccc1O`, the Potency entry was “inactive”.

As to `Cc1sc2nc(CN3CCN(c4ccc(O)cc4)CC3)[nH]c(=O)c2c1C`, the Potency entry was “inactive”.

`Cc1cc(C)c2c(=O)n(CC(=O)Nc3cccc(Cl)c3C)sc2n1`: the Potency result is “inactive”.

On to `CCOC(=O)Cc1csc(NC(=S)NC(=O)c2ccc([N+](=O)[O-])cc2)n1`, for which the Potency entry was “inactive”.
